Measured values from PubChem BioAssay (EPA / NIEHS).
Results filed as inconclusive are left out. Activity calls are given as the source filed them. The calls were made as follows, unless noted: active = hit-call score of the fitted dose curve at least 0.9, where 1 is the maximum; inactive = score below 0.9.

Assays:
[1] = biological target: Paired box protein Pax-6 (Homo sapiens) (UniProt P26367); experiment: ATG_Pax6_CIS: Attagene CIS-FACTORIAL HepG2 Assay for human Paired Box 6 (PAX6) (AID 2282956); settings: HepG2 CIS-FACTORIAL PAX6 reporter transcription, RNA readout; actives raise or lower the signal
Summary of the method: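 Fluorescent RT-PCR products separated by capillary electrophoresis report PAX6-linked promoter mRNA in HepG2 cells 24 h post-dose. Curves fitted bidirectionally, DMSO as negative control.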

[2] = ATG_PXRE_CIS: Attagene CIS-FACTORIAL HepG2 Assay for human Pregnane X Receptor Element (PXRE) (AID 2282957); settings: HepG2 Attagene CIS-FACTORIAL PXRE reporter, mRNA; actives raise or lower the signal
Summary of the method: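 Bidirectional activity, baselined to DMSO, derived from reporter mRNA fluorescence (RT-PCR plus capillary electrophoresis) in HepG2 cells bearing cis-promoter reporter units, 24 h exposure.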

[3] = ATG_RORE_CIS: Attagene CIS-FACTORIAL HepG2 Assay for human RAR-related Orphan Receptor Element (RORE) (AID 2282959); settings: HepG2 Attagene cis-factorial RORE reporter, mRNA; actives raise or lower the signal
Summary of the method: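 Readout: fluorescent reporter mRNA by RT-PCR plus capillary electrophoresis, 24 h after dosing transfected HepG2 cells. Endogenous transcription factor activity on a cis promoter element is measured. Gain or loss of signal fitted against DMSO.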

[4] = ATG_Sox_CIS: Attagene CIS-FACTORIAL HepG2 Assay for human SRY-box transcription factor (SOX) (AID 2282960); settings: HepG2 Attagene cis-factorial SOX reporter, mRNA; actives raise or lower the signal
Summary of the method: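 Read-out: fluorescent RT-PCR products of SOX1-linked reporter transcripts resolved by capillary electrophoresis, fitted bidirectionally against DMSO. Transiently transfected HepG2 cells, 24 h after chemical exposure, endogenous transcription factor activity.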

[5] = biological target: Transcription factor Sp1 (Homo sapiens) (UniProt P08047); experiment: ATG_Sp1_CIS: Attagene CIS-FACTORIAL HepG2 Assay for human Specificity Protein 1 (Sp1) (AID 2282961); settings: HepG2 Sp1 cis-reporter transcription, actives raise or lower the signal
Summary of the method: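 Read-out: fluorescence of 6-FAM-labeled, HpaI-digested RT-PCR products separated by capillary electrophoresis. HepG2 cells carried transfected cis-element reporter units and were exposed to chemicals for 24 h; gain or loss of signal fitted relative to DMSO.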

[6] = ATG_SREBP_CIS: Attagene CIS-FACTORIAL HepG2 Assay for human Sterol Regulatory Element Binding (SREBP) (AID 2282962); settings: HepG2 Attagene cis-factorial SREBP reporter, mRNA; actives raise or lower the signal
Summary of the method: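 Endogenous factor activity is measured in HepG2 through multiplexed reporter units under cis-element control. Following a 24 h incubation, reporter transcripts are reverse-transcribed, PCR-amplified and sized by capillary electrophoresis; activity is fitted in both directions relative to DMSO.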

[7] = biological target: Signal transducer and activator of transcription 3 (Homo sapiens) (UniProt P40763); experiment: ATG_STAT3_CIS: Attagene CIS-FACTORIAL HepG2 Assay for human Signal Transducer and Activator of Transcription 3 (STAT3) (AID 2282963); settings: HepG2, Attagene cis-factorial STAT3 reporter transcription; actives raise or lower the signal
Summary of the method: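 Fluorescence intensity of 6-FAM-labelled reporter fragments, separated by capillary electrophoresis after RT-PCR, gave the signal. Cells were HepG2 transfected with cis-element reporter units and treated 24 h; fitting was bidirectional relative to DMSO.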

[8] = ATG_TA_CIS: Attagene CIS-FACTORIAL HepG2 Assay for human TA Basal Promoter (AID 2282964); settings: HepG2 Attagene CIS-factorial TA basal promoter reporter; actives raise or lower the signal
Summary of the method: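 Read-out: fluorescent reporter-transcript fragments resolved by capillary electrophoresis after RT-PCR and HpaI digestion. Source: HepG2 cells carrying transiently transfected multi-reporter cis constructs, treated 24 h. Endpoint fitted bidirectionally relative to DMSO.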

[9] = ATG_TAL_CIS: Attagene CIS-FACTORIAL HepG2 Assay for human TAL Basal Promoter (AID 2282966); settings: HepG2 Attagene cis-factorial TAL promoter reporter; actives raise or lower the signal;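 also: background control endpoint measuring basal TAL promoter reporter mRNA not a specific factor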
Summary of the method: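 Human hepatoma HepG2 cells, transfected with promoter-regulated reporter units, were treated 24 h. Reporter transcript levels, measured through RT-PCR and capillary electrophoresis, were fitted for gain or loss relative to DMSO.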

[10] = ATG_TGFb_CIS: Attagene CIS-FACTORIAL HepG2 Assay for human Transforming Growth Factor (TGF) (AID 2282967); settings: HepG2 Attagene CIS TGFb reporter, mRNA transcription; actives raise or lower the signal
Summary of the method: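 Transient MRTU transfection of HepG2 (FuGene 6). Dose 24 h. TriZol RNA, oligo(dT) RT, PCR, 6-FAM primer extension, HpaI cut, CE. Bidirectional fit, DMSO = baseline.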

[11] = ATG_VDRE_CIS: Attagene CIS-FACTORIAL HepG2 Assay for human Vitamin D Receptor Element (VDRE) (AID 2282968); settings: HepG2 VDRE cis-reporter transcription, actives raise or lower the signal
Summary of the method: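 Compounds were applied for 24 h to HepG2 cells transfected with promoter-regulated reporter units. Total RNA was reverse-transcribed, and reporter amplicons were fluorescently labelled and sized by capillary electrophoresis.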

[12] = biological target: X-box-binding protein 1 (Homo sapiens) (UniProt P17861); experiment: ATG_Xbp1_CIS: Attagene CIS-FACTORIAL HepG2 Assay for human X-box Binding Protein 1 (XBP1) (AID 2282972); settings: HepG2 XBP1 cis-element reporter, Attagene multiplex; actives raise or lower the signal
Summary of the method: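 Multiplexed cis-reporter readout in transfected HepG2 liver cells. Exposure lasted 24 hours. Activity in either direction was fitted against DMSO as negative control and baseline.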

[13] = ATG_M_19_TRANS: Attagene TRANS-FACTORIAL HepG2 Assay for M19 Transcription Factor (Internal Marker) (AID 2282974; active = hit-call score of the fitted dose curve at least 0.9, where 1 is the maximum); settings: HepG2 Attagene TRANS-FACTORIAL M19 internal marker reporter
Summary of the method: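 24 h chemical exposure of transiently transfected HepG2 (MRTU library). RNA → oligo(dT) RT → PCR → 6-FAM labelling → HpaI cut → CE fluorescence. Positive-direction fit vs DMSO baseline; background internal-marker readout.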

[14] = ATG_GAL4_TRANS: Attagene TRANS-FACTORIAL HepG2 Assay for GAL4 (Internal Marker) (AID 2282976; active = hit-call score of the fitted dose curve at least 0.9, where 1 is the maximum); settings: HepG2 Attagene TRANS GAL4 internal marker reporter
Summary of the method: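 Liver HepG2 line bearing multiplexed GAL4-UAS reporter constructs; 24 h chemical treatment. Transcripts were quantified as fluorescent fragments on capillary electrophoresis after RT-PCR and HpaI cut, with activity fitted upward from DMSO.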

[15] = biological target: Estrogen-related receptor gamma (Homo sapiens) (UniProt P62508); experiment: ATG_ERRg_TRANS: Attagene TRANS-FACTORIAL HepG2 Assay for human Estrogen-Related Receptor gamma (ERRg) (AID 2282977; active = hit-call score of the fitted dose curve at least 0.9, where 1 is the maximum;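 also: hits increase reporter signal over DMSO so potencies reflect activators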); settings: HepG2 Attagene TRANS reporter, ERRg transactivation
Summary of the method: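 Exogenous NR-Gal4 chimera activity measured as reporter transcript induction after 24 h in transiently transfected HepG2 cells. RNA reverse-transcribed, PCR-amplified, 6-FAM-labelled and resolved by capillary electrophoresis; increase over DMSO baseline.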

[16] = ATG_TCF_b_cat_CIS: Attagene CIS-FACTORIAL HepG2 Assay for human T-Cell-Factor with beta-catenin (TCF/b-cat) (AID 2282965); settings: HepG2 TCF/beta-catenin cis-reporter transcription, actives raise or lower the signal
Summary of the method: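 HepG2 cells transiently transfected with cis-promoter-driven multiplexed reporter units; reporter mRNA measured 24 h after dosing by RT-PCR, FAM labelling, HpaI digestion and capillary electrophoresis. Bidirectional fitting relative to DMSO baseline.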

[17] = biological target: Steroid hormone receptor ERR1 (Homo sapiens) (UniProt P11474); experiment: ATG_ERRa_TRANS: Attagene TRANS-FACTORIAL HepG2 Assay for human Estrogen-Related Receptor alpha (ERRa) (AID 2282971; active = hit-call score of the fitted dose curve at least 0.9, where 1 is the maximum); settings: HepG2 Attagene TRANS reporter, ERRa transactivation
Summary of the method: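 Signal gain relative to DMSO for an ERRa-Gal4 chimeric receptor, read as reporter mRNA by RT-PCR/capillary electrophoresis. Human HepG2 liver cells, transient multiplex reporter transfection, 24 h chemical exposure.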

[18] = biological target: Nuclear receptor subfamily 1 group I member 3 (Homo sapiens) (UniProt Q14994); experiment: ATG_CAR_TRANS: Attagene TRANS-FACTORIAL HepG2 Assay for human Constitutive Androstane Receptor (CAR) (AID 2282969; active = hit-call score of the fitted dose curve at least 0.9, where 1 is the maximum;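 also: activators raise reporter mRNA above DMSO so AC50 marks induction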); settings: HepG2 Attagene TRANS-FACTORIAL CAR reporter
Summary of the method: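 Transiently transfected HepG2, multiplex TRANS reporters (CAR-Gal4 chimera driving GAL4-UAS reporter). 24 h dosing. Readout: reporter transcript by RT-PCR + capillary electrophoresis, fluorescence intensity; positive direction vs DMSO.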

[19] = biological target: Estrogen receptor (Homo sapiens) (UniProt P03372); experiment: ATG_ERa_TRANS: Attagene TRANS-FACTORIAL HepG2 Assay for human Estrogen Receptor alpha (ERa) (AID 2282970; active = hit-call score of the fitted dose curve at least 0.9, where 1 is the maximum); settings: HepG2 Attagene TRANS ERa GAL4 reporter, mRNA
Summary of the method: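 Signal derives from fluorescence of labelled reporter PCR fragments separated by capillary electrophoresis. HepG2 cells transiently carrying multiple GAL4-UAS reporter units were treated 24 hours, and induction above DMSO baseline was fitted as activity.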

Measured: AC50

Paired box protein Pax-6 (Homo sapiens), sequence (P26367 whole entry, looked up): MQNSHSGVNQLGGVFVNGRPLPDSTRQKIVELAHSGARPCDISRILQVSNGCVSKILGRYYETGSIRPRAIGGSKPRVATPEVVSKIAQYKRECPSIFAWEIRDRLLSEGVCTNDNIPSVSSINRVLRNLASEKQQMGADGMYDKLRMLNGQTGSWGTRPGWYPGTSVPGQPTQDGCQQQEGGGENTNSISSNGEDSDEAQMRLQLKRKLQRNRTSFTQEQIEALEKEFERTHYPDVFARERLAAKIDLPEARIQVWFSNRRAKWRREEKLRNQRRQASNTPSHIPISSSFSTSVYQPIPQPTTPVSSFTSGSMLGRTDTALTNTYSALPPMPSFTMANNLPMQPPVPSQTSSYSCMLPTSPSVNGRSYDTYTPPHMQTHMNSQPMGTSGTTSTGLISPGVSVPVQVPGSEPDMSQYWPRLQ
Steroid hormone receptor ERR1 (Homo sapiens), sequence (P11474 whole entry, looked up, the tested form may be a part): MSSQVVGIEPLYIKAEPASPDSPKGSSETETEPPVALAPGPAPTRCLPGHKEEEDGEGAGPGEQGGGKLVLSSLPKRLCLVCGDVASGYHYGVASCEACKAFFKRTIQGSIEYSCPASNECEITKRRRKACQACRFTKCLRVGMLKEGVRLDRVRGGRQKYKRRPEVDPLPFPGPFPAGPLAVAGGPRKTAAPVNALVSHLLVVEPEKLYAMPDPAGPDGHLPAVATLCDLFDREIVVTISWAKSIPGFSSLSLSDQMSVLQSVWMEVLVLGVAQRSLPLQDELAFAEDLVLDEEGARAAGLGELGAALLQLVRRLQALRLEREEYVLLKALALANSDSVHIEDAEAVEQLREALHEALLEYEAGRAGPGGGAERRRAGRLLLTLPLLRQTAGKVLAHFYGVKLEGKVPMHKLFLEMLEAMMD
Signal transducer and activator of transcription 3 (Homo sapiens), sequence (P40763 whole entry, looked up, the tested form may be a part): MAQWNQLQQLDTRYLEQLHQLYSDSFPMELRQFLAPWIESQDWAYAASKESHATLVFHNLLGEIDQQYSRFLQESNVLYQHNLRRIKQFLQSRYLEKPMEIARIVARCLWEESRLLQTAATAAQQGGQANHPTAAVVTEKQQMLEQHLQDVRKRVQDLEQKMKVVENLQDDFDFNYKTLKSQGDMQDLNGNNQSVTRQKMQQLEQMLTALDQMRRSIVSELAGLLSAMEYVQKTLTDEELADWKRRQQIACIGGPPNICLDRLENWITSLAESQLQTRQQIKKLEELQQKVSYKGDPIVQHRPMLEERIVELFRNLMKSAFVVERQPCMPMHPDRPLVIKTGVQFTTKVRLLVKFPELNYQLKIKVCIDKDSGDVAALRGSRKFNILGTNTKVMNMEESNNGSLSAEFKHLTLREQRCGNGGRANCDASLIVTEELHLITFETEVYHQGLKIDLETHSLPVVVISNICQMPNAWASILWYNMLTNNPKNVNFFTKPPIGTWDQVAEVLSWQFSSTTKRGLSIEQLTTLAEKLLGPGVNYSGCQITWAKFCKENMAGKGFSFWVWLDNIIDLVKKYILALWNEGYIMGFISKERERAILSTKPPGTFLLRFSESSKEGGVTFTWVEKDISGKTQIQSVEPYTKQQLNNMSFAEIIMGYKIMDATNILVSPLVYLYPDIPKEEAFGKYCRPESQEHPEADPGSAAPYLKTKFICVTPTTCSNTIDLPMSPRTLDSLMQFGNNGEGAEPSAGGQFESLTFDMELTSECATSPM
Transcription factor Sp1 (Homo sapiens), sequence (P08047 whole entry, looked up): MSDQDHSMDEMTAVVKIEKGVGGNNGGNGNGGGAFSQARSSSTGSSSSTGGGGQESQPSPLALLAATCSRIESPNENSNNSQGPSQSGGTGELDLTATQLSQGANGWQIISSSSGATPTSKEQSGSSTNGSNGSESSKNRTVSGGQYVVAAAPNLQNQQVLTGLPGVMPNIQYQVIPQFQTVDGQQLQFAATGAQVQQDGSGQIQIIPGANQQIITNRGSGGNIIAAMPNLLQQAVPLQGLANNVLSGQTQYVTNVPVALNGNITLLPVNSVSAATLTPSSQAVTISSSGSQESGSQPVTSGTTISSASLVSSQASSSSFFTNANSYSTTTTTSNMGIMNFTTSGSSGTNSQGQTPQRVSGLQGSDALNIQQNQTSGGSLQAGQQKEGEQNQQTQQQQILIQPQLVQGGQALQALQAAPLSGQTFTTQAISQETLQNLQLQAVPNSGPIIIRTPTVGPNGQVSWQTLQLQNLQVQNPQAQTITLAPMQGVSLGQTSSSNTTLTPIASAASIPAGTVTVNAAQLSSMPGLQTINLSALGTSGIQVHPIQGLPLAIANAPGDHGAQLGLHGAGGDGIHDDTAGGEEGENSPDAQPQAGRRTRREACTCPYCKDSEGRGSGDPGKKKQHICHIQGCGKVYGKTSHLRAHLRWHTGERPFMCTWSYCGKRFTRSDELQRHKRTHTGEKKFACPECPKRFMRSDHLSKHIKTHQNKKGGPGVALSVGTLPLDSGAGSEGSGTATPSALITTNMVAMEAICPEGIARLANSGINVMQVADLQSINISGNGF
Estrogen-related receptor gamma (Homo sapiens), sequence (P62508 whole entry, looked up, the tested form may be a part): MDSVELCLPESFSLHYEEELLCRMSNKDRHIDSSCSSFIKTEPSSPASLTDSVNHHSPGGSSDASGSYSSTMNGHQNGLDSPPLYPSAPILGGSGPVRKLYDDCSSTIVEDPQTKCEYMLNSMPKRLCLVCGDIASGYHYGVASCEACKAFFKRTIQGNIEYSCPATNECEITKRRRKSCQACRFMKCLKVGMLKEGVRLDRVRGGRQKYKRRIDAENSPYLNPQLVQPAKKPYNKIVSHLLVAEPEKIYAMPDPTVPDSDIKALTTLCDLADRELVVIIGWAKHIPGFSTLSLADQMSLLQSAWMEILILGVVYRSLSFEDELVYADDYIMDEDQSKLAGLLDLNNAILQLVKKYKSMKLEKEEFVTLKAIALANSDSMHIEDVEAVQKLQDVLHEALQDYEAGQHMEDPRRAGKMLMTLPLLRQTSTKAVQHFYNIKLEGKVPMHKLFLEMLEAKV
X-box-binding protein 1 (Homo sapiens), sequence (P17861 whole entry, looked up): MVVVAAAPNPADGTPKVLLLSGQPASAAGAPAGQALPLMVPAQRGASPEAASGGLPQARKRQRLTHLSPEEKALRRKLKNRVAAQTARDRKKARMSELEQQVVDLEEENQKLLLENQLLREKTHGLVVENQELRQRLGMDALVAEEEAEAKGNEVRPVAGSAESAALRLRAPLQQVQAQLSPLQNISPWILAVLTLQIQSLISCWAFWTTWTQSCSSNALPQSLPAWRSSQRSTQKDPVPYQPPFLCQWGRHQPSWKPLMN
Estrogen receptor (Homo sapiens), sequence (P03372 whole entry, looked up, the tested form may be a part): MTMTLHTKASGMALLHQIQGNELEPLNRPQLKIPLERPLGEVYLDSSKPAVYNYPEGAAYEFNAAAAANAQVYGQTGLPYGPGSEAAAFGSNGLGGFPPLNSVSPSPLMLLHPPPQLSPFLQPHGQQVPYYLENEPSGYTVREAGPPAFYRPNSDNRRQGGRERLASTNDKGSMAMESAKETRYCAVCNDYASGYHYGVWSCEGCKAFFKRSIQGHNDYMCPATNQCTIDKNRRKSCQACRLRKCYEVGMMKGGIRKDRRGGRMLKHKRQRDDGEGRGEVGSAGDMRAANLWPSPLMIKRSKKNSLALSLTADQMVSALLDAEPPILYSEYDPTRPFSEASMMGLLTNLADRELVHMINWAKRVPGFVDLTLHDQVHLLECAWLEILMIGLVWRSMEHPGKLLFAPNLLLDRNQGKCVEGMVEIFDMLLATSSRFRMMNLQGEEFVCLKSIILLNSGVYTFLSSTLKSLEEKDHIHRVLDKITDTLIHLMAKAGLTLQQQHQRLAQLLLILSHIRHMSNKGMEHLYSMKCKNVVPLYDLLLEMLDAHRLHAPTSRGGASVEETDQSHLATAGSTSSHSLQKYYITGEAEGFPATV
Nuclear receptor subfamily 1 group I member 3 (Homo sapiens), sequence (Q14994 whole entry, looked up, the tested form may be a part): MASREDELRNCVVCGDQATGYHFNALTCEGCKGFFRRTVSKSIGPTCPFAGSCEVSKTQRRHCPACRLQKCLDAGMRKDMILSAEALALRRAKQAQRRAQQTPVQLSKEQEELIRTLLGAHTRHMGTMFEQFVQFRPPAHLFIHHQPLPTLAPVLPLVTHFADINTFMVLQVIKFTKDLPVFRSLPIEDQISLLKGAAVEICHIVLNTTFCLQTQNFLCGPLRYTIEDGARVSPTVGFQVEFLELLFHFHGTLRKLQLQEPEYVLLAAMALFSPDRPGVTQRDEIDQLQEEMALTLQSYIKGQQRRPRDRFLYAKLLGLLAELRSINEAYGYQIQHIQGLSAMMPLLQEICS

Cc1c(C2(c3cc(Br)c(O)c(Br)c3C)OS(=O)(=O)c3ccccc32)cc(Br)c(O)c1Br
active: [2] 11 µM | [11] 22.7 µM
not listed: [16] | [17] | [18] | [19]
inactive: all other assays above

Cc1cc(S(=O)(=O)O)ccc1N=Nc1c(O)ccc2ccccc12
active: [3] 4.16 µM | [10] 4.96 µM
not listed: [6] | [18] | [19]
inactive: all other assays above

Cc1occc(=O)c1OC(=O)C(C)C
not listed: [5] | [14] | [15] | [18] | [19]
inactive: all other assays above

CCCCCCC(C)(C)S
active: [2] 39 µM
not listed: [6] | [11] | [13] | [15] | [17] | [19]
inactive: all other assays above

CSc1c(Cl)c(Cl)c(Cl)c(Cl)c1Cl
active: [1] 100 µM | [2] 2.94 µM | [5] 72.8 µM | [6] 135 µM | [16] 50.3 µM | [12] 136 µM
inactive: [3] | [7] | [8] | [9] | [10] | [11]

CS(=O)(=O)c1ccc(Cl)cc1
active: [2] 100 µM
not listed: [6] | [13] | [18] | [19]
inactive: all other assays above

CN(c1nccc(=O)[nH]1)C1CCN(c2nc3ccccc3n2Cc2ccc(F)cc2)CC1
active: [2] 6.61 µM | [11] 9.35 µM
not listed: [6] | [13] | [15] | [17] | [18]
inactive: all other assays above

CC(C)NCC(O)COc1ccc(CC(N)=O)cc1 (stereo unspecified)
not listed: [6] | [15] | [17] | [18]
inactive: all other assays above

CCCCCCCCN1CCCC1=O
inactive: [3] | [4] | [6] | [8] | [16] | [9] | [10] | [11] | [18]
active: [1] 144 µM | [2] 26.2 µM | [7] 168 µM
